The values below come from PubChem BioAssay.

Activity calls are given as the source filed them.

Experiment [1] is described as follows: small molecules captured by biotinylated probe aFSTL3 – biochemical, small-molecule microarray, fluorescence 635/667, stem cell growth factor project, primary screen (AID 1064).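 Also: measures binding of the biotinylated anti-FSTL3 antibody to printed compounds.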 The following applies: higher = more signal.
Experiment [2] is described as follows: binders from COS7 lysate, DM2A8 probe, primary screen, torsin A project, cell lysate, small-molecule microarray, fluorescence 635/667 (AID 1065). The following applies: higher = more signal, COS7 lysate expressing mutant human TOR1A.
Experiment [3] can be described thus: small molecules captured by biotinylated probe aFGF2 – biochemical, small-molecule microarray, fluorescence 635/667, stem cell growth factor project, primary screen (AID 1067).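 Also: measures binding of biotinylated aFGF2 protein to printed compounds on slides; z-score merges feature fluorescence and signal-to-noise across triplicate slides.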 The following applies: higher = more signal.
The nature of experiment [4]: small molecules captured by biotinylated probe aFGF10 – biochemical, small-molecule microarray, fluorescence 635/667, stem cell growth factor project, primary screen (AID 1071).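 Also: score merges 667 nm spot intensity and signal to noise from triplicate slides.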 The following applies: higher = more signal.
In experiment [5] the target is Neurogenic locus notch homolog protein 2 (Homo sapiens) (UniProt Q04721). As to the kind of experiment: small molecules binding Notch2 protein – biochemical, small-molecule microarray, 635 nm fluorescence, stem cell growth factors, primary screen (AID 1073). The following applies: higher = more signal.
Sequence of Neurogenic locus notch homolog protein 2 (Homo sapiens) (Q04721 whole entry, looked up, canonical isoform): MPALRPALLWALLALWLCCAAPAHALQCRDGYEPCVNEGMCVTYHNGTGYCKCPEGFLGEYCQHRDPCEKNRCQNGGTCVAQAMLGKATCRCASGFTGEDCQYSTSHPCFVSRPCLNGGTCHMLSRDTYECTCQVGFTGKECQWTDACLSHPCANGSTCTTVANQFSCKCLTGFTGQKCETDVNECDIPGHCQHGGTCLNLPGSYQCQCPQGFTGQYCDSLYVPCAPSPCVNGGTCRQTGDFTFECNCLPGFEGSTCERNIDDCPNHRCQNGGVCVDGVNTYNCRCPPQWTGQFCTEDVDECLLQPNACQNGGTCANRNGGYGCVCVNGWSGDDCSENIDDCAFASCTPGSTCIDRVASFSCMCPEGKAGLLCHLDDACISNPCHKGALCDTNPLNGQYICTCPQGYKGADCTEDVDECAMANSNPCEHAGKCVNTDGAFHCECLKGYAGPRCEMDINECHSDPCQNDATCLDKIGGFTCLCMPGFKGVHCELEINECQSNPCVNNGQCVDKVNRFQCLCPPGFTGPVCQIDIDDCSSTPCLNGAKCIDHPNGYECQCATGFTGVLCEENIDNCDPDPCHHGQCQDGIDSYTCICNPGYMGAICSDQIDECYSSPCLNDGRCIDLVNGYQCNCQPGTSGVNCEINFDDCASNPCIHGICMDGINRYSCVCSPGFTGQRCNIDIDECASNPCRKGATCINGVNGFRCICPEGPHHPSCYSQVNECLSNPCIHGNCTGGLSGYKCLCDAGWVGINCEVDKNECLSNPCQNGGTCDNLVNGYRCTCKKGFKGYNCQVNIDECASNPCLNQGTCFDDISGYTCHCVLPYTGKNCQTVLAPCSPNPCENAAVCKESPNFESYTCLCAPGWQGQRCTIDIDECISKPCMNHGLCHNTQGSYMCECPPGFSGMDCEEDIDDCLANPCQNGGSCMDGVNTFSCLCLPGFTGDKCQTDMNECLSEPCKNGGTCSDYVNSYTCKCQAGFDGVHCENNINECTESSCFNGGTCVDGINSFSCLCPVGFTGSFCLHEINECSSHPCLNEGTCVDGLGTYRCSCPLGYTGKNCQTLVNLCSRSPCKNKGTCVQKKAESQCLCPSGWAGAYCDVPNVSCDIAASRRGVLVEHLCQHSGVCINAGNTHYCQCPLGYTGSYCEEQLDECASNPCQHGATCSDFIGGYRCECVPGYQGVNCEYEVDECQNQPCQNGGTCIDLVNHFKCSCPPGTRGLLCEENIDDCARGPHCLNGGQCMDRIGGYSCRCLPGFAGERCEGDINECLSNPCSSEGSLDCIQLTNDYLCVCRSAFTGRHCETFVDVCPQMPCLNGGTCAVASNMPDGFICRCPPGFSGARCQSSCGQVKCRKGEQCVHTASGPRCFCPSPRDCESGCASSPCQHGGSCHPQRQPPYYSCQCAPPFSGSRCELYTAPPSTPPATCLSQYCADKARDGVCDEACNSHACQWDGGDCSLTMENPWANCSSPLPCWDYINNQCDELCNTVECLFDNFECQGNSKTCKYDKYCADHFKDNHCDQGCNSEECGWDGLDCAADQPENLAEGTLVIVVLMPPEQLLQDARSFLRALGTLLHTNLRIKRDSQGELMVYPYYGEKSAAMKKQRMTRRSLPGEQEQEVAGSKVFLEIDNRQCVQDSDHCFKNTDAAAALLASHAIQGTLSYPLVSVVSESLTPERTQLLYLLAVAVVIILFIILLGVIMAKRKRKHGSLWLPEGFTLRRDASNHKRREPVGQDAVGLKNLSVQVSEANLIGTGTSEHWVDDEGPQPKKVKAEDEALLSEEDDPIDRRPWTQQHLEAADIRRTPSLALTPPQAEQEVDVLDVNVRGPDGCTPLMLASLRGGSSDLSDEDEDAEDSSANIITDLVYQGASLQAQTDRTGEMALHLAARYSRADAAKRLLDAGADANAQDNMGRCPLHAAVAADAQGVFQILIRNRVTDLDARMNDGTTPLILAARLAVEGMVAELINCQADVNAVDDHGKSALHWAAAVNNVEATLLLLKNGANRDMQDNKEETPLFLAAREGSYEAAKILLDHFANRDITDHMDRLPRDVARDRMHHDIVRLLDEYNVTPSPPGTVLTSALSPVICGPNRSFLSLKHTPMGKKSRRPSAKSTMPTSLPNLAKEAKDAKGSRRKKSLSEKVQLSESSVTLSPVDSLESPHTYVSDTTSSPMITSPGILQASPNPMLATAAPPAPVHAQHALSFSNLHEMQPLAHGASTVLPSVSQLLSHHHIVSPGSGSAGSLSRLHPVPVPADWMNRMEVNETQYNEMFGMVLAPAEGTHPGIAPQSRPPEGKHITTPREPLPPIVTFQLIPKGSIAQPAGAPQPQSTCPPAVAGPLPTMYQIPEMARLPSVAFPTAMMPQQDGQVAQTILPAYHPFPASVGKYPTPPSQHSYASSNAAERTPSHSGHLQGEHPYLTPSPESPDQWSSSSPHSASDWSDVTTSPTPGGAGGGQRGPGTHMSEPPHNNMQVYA
The target of experiment [6] is Pro-neuregulin-1, membrane-bound isoform (Homo sapiens) (UniProt Q02297). As to the kind of experiment: small molecules binding neuregulin-1 protein – biochemical, small-molecule microarray, fluorescence 635/667, psychiatric disease protein project, primary screen (AID 1075).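 Also: score combines 667 nm spot fluorescence with signal to noise.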 The following applies: NRG1 binding, 635 nm fluorescence, higher = more signal.
Experiment [7] has as its system Neuregulin-1 EGF-like domain. As to the kind of experiment: small molecules binding NRG1 EGF domain – biochemical, small-molecule microarray, 635 nm fluorescence, primary screen (AID 1081).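 Also: binding of the protein to compounds printed on small-molecule microarray slides.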 The following applies: higher = more signal.
The nature of experiment [8]: FRG1 expression reporter modulators in myotubes – cell-based, C2C12 myotubes, firefly/Renilla luciferase, luminescence, FRG1 inhibition for FSHD, primary screen (AID 1084). The following applies: FRG1 promoter luciferase, higher = more signal, called active from +8 up or from −8 down.
A short description of experiment [9]: small molecules captured by biotinylated probe aFST – biochemical, small-molecule microarray, fluorescence 635/667, stem cell growth factor project, primary screen (AID 1086).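 Also: score merges 667 nm fluorescence with signal-to-noise of each printed compound spot.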 The following applies: higher = more signal.
The nature of experiment [10]: binders of probe aHhip on microarray, primary screen, stem cell growth factor project, biochemical, small-molecule microarray, fluorescence 635/667 (AID 1087).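 Also: score merges spot fluorescence at 667nm with spot signal to noise ratio.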 The following applies: higher = more signal.
For experiment [11], the system named is PRMT1 (protein arginine N-methyltransferase 1). As to the kind of experiment: small molecules binding arginine methyltransferase PRMT1 – biochemical, small-molecule microarray, 635 nm fluorescence, primary screen (AID 1088).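 Also: binding of Prmt1 protein to compounds spotted on small-molecule microarray slides.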 The following applies: higher = more signal.
A short description of experiment [12]: growth effects on S. cerevisiae YJM789 – YJM789 clinical isolate, OD600, 24 h, basal, primary screen (AID 1089).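 Also: growth of clinical yeast isolate S. cerevisiae YJM 789 seeded 1000 cells per well; test concentration not given here.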 The following applies: higher = more signal, called active from +8 up or from −8 down.
The nature of experiment [13]: S. pombe growth modifiers, basal conditions – strain 972, OD600, 24 h, no modulator, primary screen (AID 1090).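 Also: basal condition with compound alone and no growth modifier present; test concentration not given here.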 The following applies: S. pombe 972 growth, higher = more signal, called active from +8 up or from −8 down.
The nature of experiment [14]: budding yeast growth modifiers under rapamycin – strain BY4716, OD600, 96 h, primary screen (AID 1091). Also: test concentration not given here. The following applies: S. cerevisiae BY4716 + rapamycin, higher = more signal, called active from +8 up or from −8 down.
For experiment [15], the target named is Torsin-1A-interacting protein 2 (Homo sapiens) (UniProt Q8NFQ8). As to the kind of experiment: small molecules binding lysate-expressed LULL1 – cell lysate, human LULL1 lysate, 635/667 nm fluorescence, primary screen (AID 1092).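 Also: score merges per-feature 667 nm fluorescence with signal-to-noise.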 The following applies: small-molecule microarray, hLULL1 lysate binding, 635 nm fluorescence; higher = more signal.
Experiment [16] can be described thus: optical density change of DRC41 E. coli – strain DRC41, OD650, 24 h, E. coli filamentation project, primary screen (AID 1093).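 Also: MC1000 strain lacking acrAB efflux and sulA so SOS filamentation is blocked; test concentration not given here.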 The following applies: E. coli DRC41 growth, higher = more signal, called active from +8 up or from −8 down.
The nature of experiment [17]: probe aLefty2 binding to arrayed compounds – biochemical, biotinylated probe, 635/667 nm fluorescence, primary screen (AID 1094).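 Also: score merges spot fluorescence near 667 nm with spot signal-to-noise ratio.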 The following applies: small-molecule microarray, higher = more signal.
The subject of experiment [18] is Noggin (protein binding on small-molecule microarray). As to the kind of experiment: small molecules binding Noggin protein – biochemical, 635/667 nm fluorescence, primary screen (AID 1095).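 Also: score merges 667 nm feature fluorescence with signal to noise over triplicate slides.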 The following applies: 635 nm fluorescence, higher = more signal.
Experiment [19] has as its target Neurogenic locus notch homolog protein 3 (Homo sapiens) (UniProt Q9UM47). As to the kind of experiment: small molecules binding NOTCH3 protein – biochemical, 635/667 nm fluorescence, primary screen (AID 1096). The following applies: small-molecule microarray, 635 nm fluorescence, higher = more signal.
Experiment [20] can be described thus: probe aEGFR binding to arrayed compounds – biochemical, biotinylated probe, 635/667 nm fluorescence, primary screen (AID 1097).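 Also: probe is a biotinylated anti-EGFR antibody binding compounds printed on slides; score combines fluorescence near 667 nm and signal to noise of each spot.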 The following applies: small-molecule microarray, higher = more signal.

Sequence of Neurogenic locus notch homolog protein 3 (Homo sapiens) (Q9UM47 whole entry, looked up): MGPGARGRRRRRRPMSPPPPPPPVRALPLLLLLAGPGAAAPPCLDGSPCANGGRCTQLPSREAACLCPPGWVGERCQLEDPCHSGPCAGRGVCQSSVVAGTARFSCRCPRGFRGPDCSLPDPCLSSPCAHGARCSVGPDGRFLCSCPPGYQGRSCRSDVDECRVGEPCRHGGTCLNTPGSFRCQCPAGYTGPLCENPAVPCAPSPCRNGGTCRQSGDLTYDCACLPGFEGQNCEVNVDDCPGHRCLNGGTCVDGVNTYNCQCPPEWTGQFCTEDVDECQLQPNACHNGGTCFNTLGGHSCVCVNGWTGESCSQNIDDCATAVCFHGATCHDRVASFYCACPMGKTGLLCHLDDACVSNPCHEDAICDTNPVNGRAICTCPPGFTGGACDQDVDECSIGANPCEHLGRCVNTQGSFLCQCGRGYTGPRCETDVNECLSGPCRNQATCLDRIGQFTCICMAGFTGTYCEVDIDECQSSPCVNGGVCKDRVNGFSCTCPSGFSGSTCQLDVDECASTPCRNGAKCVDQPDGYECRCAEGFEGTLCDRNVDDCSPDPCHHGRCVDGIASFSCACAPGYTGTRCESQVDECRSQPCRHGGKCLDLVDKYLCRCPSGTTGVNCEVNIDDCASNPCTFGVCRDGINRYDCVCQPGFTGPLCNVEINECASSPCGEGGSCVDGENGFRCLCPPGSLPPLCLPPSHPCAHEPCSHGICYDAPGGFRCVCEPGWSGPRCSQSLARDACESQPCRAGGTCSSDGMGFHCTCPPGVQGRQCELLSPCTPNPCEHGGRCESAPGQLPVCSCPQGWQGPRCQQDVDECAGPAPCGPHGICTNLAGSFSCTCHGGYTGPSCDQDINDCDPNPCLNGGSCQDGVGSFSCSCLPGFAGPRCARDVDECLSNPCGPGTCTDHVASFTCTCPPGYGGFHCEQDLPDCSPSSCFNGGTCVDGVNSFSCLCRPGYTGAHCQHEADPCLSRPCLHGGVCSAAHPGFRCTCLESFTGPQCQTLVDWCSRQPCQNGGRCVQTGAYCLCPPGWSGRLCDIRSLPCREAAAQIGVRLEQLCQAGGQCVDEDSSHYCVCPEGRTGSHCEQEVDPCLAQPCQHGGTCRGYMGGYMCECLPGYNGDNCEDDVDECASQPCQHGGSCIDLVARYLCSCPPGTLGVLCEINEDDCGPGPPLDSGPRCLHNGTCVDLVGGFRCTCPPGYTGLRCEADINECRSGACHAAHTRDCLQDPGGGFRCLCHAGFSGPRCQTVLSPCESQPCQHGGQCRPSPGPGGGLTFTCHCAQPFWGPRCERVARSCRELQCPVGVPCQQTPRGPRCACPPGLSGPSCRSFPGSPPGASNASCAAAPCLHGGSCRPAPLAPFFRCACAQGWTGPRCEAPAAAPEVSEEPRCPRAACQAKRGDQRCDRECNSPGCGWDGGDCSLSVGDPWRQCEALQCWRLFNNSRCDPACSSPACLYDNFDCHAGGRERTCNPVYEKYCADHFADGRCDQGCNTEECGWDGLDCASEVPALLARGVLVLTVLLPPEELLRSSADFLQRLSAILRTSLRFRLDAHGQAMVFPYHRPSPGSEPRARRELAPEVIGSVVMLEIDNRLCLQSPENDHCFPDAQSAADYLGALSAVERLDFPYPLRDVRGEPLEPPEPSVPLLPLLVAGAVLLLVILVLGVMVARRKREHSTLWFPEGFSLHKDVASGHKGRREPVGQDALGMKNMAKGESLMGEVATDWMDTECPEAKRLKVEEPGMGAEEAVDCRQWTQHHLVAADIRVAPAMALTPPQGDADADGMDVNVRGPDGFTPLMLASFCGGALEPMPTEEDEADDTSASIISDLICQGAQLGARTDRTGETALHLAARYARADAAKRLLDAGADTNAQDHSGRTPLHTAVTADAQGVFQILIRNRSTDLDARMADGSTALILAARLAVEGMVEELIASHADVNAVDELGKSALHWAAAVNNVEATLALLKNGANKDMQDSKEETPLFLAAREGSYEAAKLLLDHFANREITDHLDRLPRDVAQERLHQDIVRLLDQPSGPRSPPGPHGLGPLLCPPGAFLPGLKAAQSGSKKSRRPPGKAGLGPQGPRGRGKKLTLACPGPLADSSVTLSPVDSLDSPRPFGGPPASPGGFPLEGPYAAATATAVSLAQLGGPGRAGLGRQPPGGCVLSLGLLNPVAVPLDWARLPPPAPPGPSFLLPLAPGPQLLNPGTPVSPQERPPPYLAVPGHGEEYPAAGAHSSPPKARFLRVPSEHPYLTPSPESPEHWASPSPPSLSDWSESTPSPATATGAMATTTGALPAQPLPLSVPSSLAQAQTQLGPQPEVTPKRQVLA

For the compound `CCN(CC)c1ccc(N2CC=CC34O[C@@H]5C=CCOC(=O)[C@@H]5[C@H]3C(=O)N(C(CO)C(C)C)[C@@H]4C2=O)cc1` (stereo not given in full), the composite z-score is 0.277 in experiment [1]; -0.866 in experiment [2]; -0.134 in experiment [3]; -0.241 in experiment [4]; -0.835 in experiment [5]; -0.367 in [6]. Moreover, the composite z-score is -0.805 in experiment [7]; -0.609 in [9]; -0.134 in experiment [10]; -0.755 in experiment [11]; -0.952 in experiment [15]; -0.138 in experiment [17]. Moreover, the composite z-score was -0.544 in experiment [18], -1.02 in experiment [19] and -0.253 in experiment [20]. The z-score in experiment [8] was 0.232 (inactive); in [12], 1.01 (inactive); in [13], -0.635 (inactive); in experiment [14], 1.07 (inactive); in experiment [16] it was 1.59 (inactive).
Take `CC(C)(C)OC(=O)CC[C@@]1(C(=O)N2CCOCC2)N=C(c2ccc(OCCCO)cc2)O[C@@H]1c1ccccc1`: the composite z-score in [1] came out at 1.19; in experiment [2] it was 0.426; in [3], 0.088; in experiment [4] it was 0.435; in experiment [5], 1.07; in [6], 2.16. Moreover, the composite z-score amounted to 1.36 in experiment [7]; 0.517 in experiment [9]; 0.28 in experiment [10]; 1.58 in experiment [11]; 3.95 in experiment [15]; 0.32 in [17]. The composite z-score in experiment [18] was found to be 0.743; in experiment [19], 0.274; in [20], 0.233. The z-score in [8] was -1.79 (inactive); in experiment [12], 0.153 (inactive); in experiment [13], -0.0631 (inactive); in experiment [14], 0.248 (inactive); in experiment [16], 1.32 (inactive).
For the compound `COC(=O)C(CC#Cc1ccc2c(c1)[C@]1(C(=O)N2)[C@H](C(=O)O)[C@H]2C(=O)O[C@H](c3ccccc3)[C@H](c3ccccc3)N2[C@@H]1c1ccc(OCCO)cc1)C(=O)OC`, the composite z-score is -0.0148 in experiment [1]; 1.74 in experiment [2]; -0.0144 in [3]; 0.767 in [4]; 1.17 in [5]; 2.11 in experiment [6]. For the same compound, the composite z-score in [7] is 1.31; in [9] it was 0.6; in [10] it was -0.0994; in experiment [11], 1.55; in experiment [15] it was 3.03; in experiment [17], -0.0816. Besides, the composite z-score is 0.245 in experiment [18], 0.983 in [19] and -0.0728 in [20]. Moreover, the z-score in experiment [8] is -1.19 (inactive); in experiment [12], 0.299 (inactive); in experiment [13] it was -1.91 (inactive); in [14], -1.38 (inactive); in [16] it was 3.49 (inactive).
With `C=C(C1=CCN(S(=O)(=O)c2ccc(C)cc2)C1)[C@@H](OC(C)=O)[C@@H]1CCCN1S(=O)(=O)c1ccccc1[N+](=O)[O-]`, the composite z-score is -0.0883 in experiment [1]; -0.189 in experiment [2]; -0.05 in experiment [3]; 0.487 in experiment [4]; -0.574 in experiment [5]; -0.158 in experiment [6]. The composite z-score in experiment [7] was 0.406; in [9], -0.344; in [10], -0.0994; in [11] it was -0.267; in [15], 1.2; in experiment [17], -0.297. Also, the composite z-score is -0.305 in [18], 0.127 in experiment [19] and -0.202 in experiment [20]. The z-score was -3.21 (inactive) in experiment [8]; 0.943 (inactive) in [12]; 0.0893 (inactive) in experiment [13]; 1.82 (inactive) in [14]; 2.89 (inactive) in [16].
With `C=CC[C@]1(C(=O)N2CCCCC2)COC(c2ccc(OCCCO)cc2)=N1`, the composite z-score in experiment [1] was 0.892; in experiment [2], 0.586; in experiment [3] it was -0.153; in [4] it was -1.44; in [5] it was -1.58; in experiment [6], 1.05. In addition, the composite z-score is 0.796 in [7]; -0.329 in experiment [9]; -0.251 in experiment [10]; 0.517 in experiment [11]; 2.43 in [15]; 0.0499 in [17]. Moreover, the composite z-score in [18] was 0.452; in [19], -0.904; in experiment [20], -0.0933. The z-score in [8] is -2.05 (inactive); in [12] it was -0.485 (inactive); in experiment [13] it was -5.08 (inactive); in [14], -2.75 (inactive); in experiment [16], 1.16 (inactive).
